# Results as given in PubChem BioAssay (NCI).
# The panel holds about 83,000 compounds, 20% with a hit somewhere; the sample as a whole holds those more often.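 Single-dose data. Exposure time 48 hours. Values below 10 considered active.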 Unmarked numbers belong to inactive results. The source made the active and inactive calls.
# Test system: MDA-MB-468 breast
# Assay: NCI-60 one-dose screen, 48 h (100 = growth as untreated, 0 = no growth, -100 = all killed)
# Settings: 10 µM unless noted
row,Structure (SMILES),growth
1,O=c1c(-c2nc3ccccc3[nH]2)cc2ccccc2n1Cc1cn(Cc2ccc(F)cc2)nn1,4.78% (active)
2,C#C[C@]1(O)CC[C@H]2[C@@H]3CC=C4c5sc(Nc6ccc(C)cn6)nc5CC[C@]4(C)[C@H]3CC[C@@]21C,-23.1% (active)
3,CCOc1ccc(-n2cc(-c3ccc(N(C)C)cc3)[n+]3c2CCCCC3)cc1,-17.4% (active)
4,CCCCCCOc1ccc(C(=N)N(CCCC)CCCC)c2ccccc12,-82.3% (active)
5,CC(C)c1ccc(NCc2cn(-c3ccc(C(=O)O)cc3)nc2-c2cc(C(F)(F)F)cc(C(F)(F)F)c2)cc1,102%
6,Cc1cc(C(NC(=O)CCCCCNc2cccc3c2C(=O)N(C2CCC(=O)NC2=O)C3=O)c2ccc3c(c2)OC(F)(F)O3)c(O)c2ncccc12 (stereo not given),69%
7,O=c1cc(CP(=O)(O)O)c2cc(O)c(-c3ccccc3)cc2o1,99.1%
8,NS(=O)(=O)c1ccc(-n2nc(C(=O)N/N=C\c3ccc(F)cc3)cc2-c2ccc(Cl)cc2)cc1,112%
9,C=C(c1ccc(OC)c(/C=C/C(=O)c2cc(OC)c(OC)c(OC)c2)c1)c1cc(OC)c(OC)c(OC)c1,-8.58% (active)
10,COc1ccc(-c2nc(SCCC(C)C)nc(N/N=C\c3cccc(Cl)c3)c2C#N)cc1,95.9%
11,CCOc1ccc(-c2nc3ccc(-c4nc5ccc(N6CCN(C)CC6)cc5[nH]4)cc3[nH]2)cc1OCC,-44.5% (active)
12,CC/C=C\C/C=C\C[C@H]1C/C=C2/C(=O)C=C[C@H]2C/C=C\CCC(=O)O1,-7.14% (active)
13,CN1CCN(CCNc2nccc(-c3c(-c4cccc(O)c4)nc4sccn34)n2)S1(=O)=O,79.4%
14,CCc1cccc2c3c(sc12)C(c1ccc(F)cc1)C(C#N)=C(N)O3 (stereo not given),31.2%
15,COc1ccc(C/C(C)=C(\c2ccc(O)cc2)c2ccc(OCCN3CCCCC3)cc2)cc1,70.2%
16,O=C1NCCC12CCN(c1c(Cl)cncc1-c1ccc(O)cc1)CC2,84.3%
17,COc1cccc(CNc2cccc3cn[nH]c23)c1O,80.6%
18,COc1ccc(C(=O)c2cc(C)c(OC)c(C)c2)c(OC)c1NC(C)=O,12.4%

row,Structure (SMILES),growth
1,COc1cccc(-c2nn(-c3ccccc3)cc2-c2ccnc(N3CCN(C(=O)Nc4ccc(F)cc4)CC3)c2)c1,51.6%
2,COc1cccc(C(=O)Cn2cc(/C=C(\C#N)S(=O)(=O)c3ccccc3)c3ccccc32)c1,104%
3,O=C1OCC2=C1C(c1ccc3c(c1)OCO3)CC(=O)N2c1cccc(Cl)c1 (stereo not given),88.1%
4,CCOC(=O)c1c(NC(=O)c2ccc(C(F)(F)F)cc2)sc2c(CN3CCN(C)CC3)c(O)ccc12,-80.6% (active)
5,Cc1c(C)c(N2C(=O)C=CC2=O)c(C)c(C)c1N1C(=O)C=CC1=O,96.5%
6,O=[P@@]1(c2ccccc2)O[C@H](COCc2ccccc2)[C@@H](OCc2ccccc2)[C@H](OCc2ccccc2)[C@H]1O,21.3%
7,CCOC(=O)c1ccc(Nc2ncnc3c2cnn3-c2cccc(F)c2)cc1,103%
8,CC(=O)O[C@H]1CC[C@@]2(C)C(=CC[C@@H]3[C@@H]2CC[C@]2(C)C(=O)N(O)C(=O)C[C@@H]32)C1,83.6%
9,O=C(N/N=C\c1ccc(Cl)cc1)c1ccc2nc(-c3ccc(Br)cc3)[nH]c2c1,-34.9% (active)
10,[2H]c1cc2c(c([2H])c1F)/C(=C/c1[nH]c(C)c(C(=O)NCCN(CC)CC)c1C)C(=O)N2,118%
11,OCC(Nc1ncnc2ccc(-c3cnc4cnccn34)cc12)c1ccccc1 (stereo not given),-2.48% (active)
12,O=[N+]([O-])c1cccc(N=NNc2cccc([N+](=O)[O-])c2)c1,57.9%
13,O=C1/C(=C/c2ccc(OCc3ccccc3)cc2)Oc2cc(OCCN3CCCCC3)ccc21,48.3%
14,O=C1NC(=S)NC(=O)C1CC(=O)n1c(-c2ccccc2)nc2ccccc21,105%
15,CC(C)Cc1cc(CNC(=O)C2[C@H]3CN(C(=O)c4ccccc4)C[C@@H]23)nn1-c1ccccc1 (stereo not given in full),88.9%
16,CNC(=O)c1c(NC(=O)c2ccc(C(C)C)cc2)sc2c1CCC(=O)C2,-28.4% (active)
17,O=C1c2cccnc2C(=O)c2c1c(C(=O)OCCCN1CCOCC1)c1ccccn21,4.71% (active)
